As a reminder, the inhibition is the drop in the measured response relative to a control, in per cent.

A number with no mark means an inactive call. The list shows a part of the results. Calls of active or inactive are those of the source. Cut-off read from the data, not from the text of the source, unless noted: active = inhibition above about 33%; inactive = the rest.

These results are taken from PubChem BioAssay.

Sequence of COUP transcription factor 2 (Homo sapiens) (P24468 whole entry, looked up): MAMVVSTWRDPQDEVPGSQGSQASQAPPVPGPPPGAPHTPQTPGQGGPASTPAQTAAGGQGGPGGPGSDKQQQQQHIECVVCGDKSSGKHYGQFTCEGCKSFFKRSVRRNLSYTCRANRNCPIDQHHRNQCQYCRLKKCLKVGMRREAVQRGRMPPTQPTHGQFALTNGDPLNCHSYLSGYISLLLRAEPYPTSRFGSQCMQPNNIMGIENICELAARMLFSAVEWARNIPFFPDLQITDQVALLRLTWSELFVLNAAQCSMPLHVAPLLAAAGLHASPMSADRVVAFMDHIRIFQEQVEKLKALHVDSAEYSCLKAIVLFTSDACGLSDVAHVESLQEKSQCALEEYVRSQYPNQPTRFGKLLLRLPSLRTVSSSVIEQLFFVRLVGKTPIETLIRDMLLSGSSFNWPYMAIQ

Tested on in one test: not listed separately
Kind of test: compounds suppressing VP16-driven luciferase signal – cell-based, luminescence, high throughput, counter-screen for LRH-1 inverse agonist project (AID 651615). Particulars: Gal4-VP16 luciferase reporter cells, at 3.6 µM, active compounds read high.
Regarding `CN(c1ccc2nc3ccccc3c(=O)n2n1)C1CCCCC1`, the inhibition is 18%.

Regarding `Cc1cccc(NC(=O)c2ccc([N+](=O)[O-])o2)c1`, the inhibition is -13.2%.

As to `C[C@@H]1C[C@@H]2O[C@H]2/C=C\C=C\C(=O)Cc2c(Cl)c(O)cc(O)c2C(=O)O1`, the inhibition is 79.3% (active).

In the case of `Cn1nccc1C(=O)NC1CCCc2c1cnn2-c1ccc(F)cc1F` (centres undefined), the inhibition is 57.1% (active).

As for `COc1ccc(C(=O)Nc2ccccc2C(=O)N/N=C/c2ccc(O)c(OC)c2)cc1`, the inhibition is -41.2%.

The subject of another test is transactivating tegument protein VP16 (Human herpesvirus 1). Kind of test: compounds suppressing VP16-driven luciferase signal – cell-based, luminescence, single concentration, counter-screen for SRC2 inhibitor project (AID 652007; in the data active = inhibition above about 36%). Conditions: cell-based VP16 transactivation luciferase reporter, at 8.9 µM, active compounds read high. (In general: The purpose of a counterscreen is to sort out artefacts and off-target activity.)
Turning to `CCOc1cc(C(=O)N2CCc3cc(OC)c(OC)cc3C2)ccc1OC(F)F`, the inhibition was -28%.

Turning to `CN(c1ccc2nc3ccccc3c(=O)n2n1)C1CCCCC1`, the inhibition was 50.9% (active).

Turning to `COc1ccc(C(=O)Nc2ccccc2C(=O)N/N=C/c2ccc(O)c(OC)c2)cc1`, the inhibition was 64.8% (active).

For a further test, the target named is Nuclear receptor coactivator 2 (Homo sapiens) (UniProt Q15596). The experiment in a line: inhibition of GAL4-SRC2 driven luciferase expression – cell-based, luminescence, HEK293, triplicate, confirmation (AID 652008;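 active = mean inhibition above 46.5%, the solvent-only control mean plus 3 SD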;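 note: 0% = DMSO-treated cells and 100% = Gossypol at 36 µM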). Conditions: HEK293 GAL4-SRC2 luciferase reporter, at 8.9 µM, active compounds read high. In general terms: A reporter such as luciferase makes a cellular process visible.
Sequence of Nuclear receptor coactivator 2 (Homo sapiens) (Q15596 whole entry, looked up, the tested form may be a part): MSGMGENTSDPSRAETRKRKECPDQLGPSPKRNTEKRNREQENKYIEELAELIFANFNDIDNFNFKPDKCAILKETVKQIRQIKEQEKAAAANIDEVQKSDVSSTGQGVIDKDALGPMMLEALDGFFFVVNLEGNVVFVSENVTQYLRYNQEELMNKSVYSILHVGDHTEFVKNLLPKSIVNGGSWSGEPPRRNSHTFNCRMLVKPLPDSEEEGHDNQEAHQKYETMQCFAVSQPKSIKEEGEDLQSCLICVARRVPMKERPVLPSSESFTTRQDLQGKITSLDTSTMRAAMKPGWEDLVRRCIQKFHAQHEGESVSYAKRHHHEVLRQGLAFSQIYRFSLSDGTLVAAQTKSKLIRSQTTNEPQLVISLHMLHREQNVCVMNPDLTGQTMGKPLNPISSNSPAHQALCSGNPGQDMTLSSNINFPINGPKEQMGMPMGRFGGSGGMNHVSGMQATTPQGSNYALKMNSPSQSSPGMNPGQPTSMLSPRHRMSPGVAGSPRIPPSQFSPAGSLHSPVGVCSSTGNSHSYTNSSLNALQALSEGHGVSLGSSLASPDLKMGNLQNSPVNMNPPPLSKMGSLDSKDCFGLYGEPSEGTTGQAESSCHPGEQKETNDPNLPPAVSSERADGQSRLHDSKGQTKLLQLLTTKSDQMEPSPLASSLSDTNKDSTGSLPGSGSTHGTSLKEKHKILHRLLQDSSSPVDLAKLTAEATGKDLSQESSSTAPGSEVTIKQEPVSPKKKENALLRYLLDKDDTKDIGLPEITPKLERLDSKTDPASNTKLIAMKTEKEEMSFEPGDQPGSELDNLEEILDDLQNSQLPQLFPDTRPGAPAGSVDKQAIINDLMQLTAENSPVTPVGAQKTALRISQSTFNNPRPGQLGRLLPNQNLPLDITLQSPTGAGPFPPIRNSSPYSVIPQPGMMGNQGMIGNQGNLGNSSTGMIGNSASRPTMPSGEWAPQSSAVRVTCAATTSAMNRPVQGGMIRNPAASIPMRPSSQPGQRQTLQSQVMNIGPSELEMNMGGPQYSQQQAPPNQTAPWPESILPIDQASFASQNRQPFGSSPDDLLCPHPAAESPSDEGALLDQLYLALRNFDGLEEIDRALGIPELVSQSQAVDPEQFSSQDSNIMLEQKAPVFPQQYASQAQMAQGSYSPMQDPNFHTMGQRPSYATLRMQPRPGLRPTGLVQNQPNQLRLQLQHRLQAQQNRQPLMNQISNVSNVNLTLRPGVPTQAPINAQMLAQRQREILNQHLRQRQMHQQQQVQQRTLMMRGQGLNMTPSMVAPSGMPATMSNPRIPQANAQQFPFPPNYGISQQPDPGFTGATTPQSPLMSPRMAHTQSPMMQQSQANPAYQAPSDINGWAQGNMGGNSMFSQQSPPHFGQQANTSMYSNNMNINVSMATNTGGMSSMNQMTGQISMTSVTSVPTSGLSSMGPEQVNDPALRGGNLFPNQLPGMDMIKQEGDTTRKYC
On to `CCOc1cc(C(=O)N2CCc3cc(OC)c(OC)cc3C2)ccc1OC(F)F`, for which the inhibition was 14.7%.

For `CN(c1ccc2nc3ccccc3c(=O)n2n1)C1CCCCC1`, the inhibition was 86% (active).

With `COc1ccc(C(=O)Nc2ccccc2C(=O)N/N=C/c2ccc(O)c(OC)c2)cc1`, the inhibition was 59.3% (active).

Tested on in a further test: not listed separately
The experiment in a line: VP16-driven transactivation reporter suppression – cell-based, luminescence, HEK293, counter-screen for COUP-TFII antagonist project (AID 687007; in the data active = inhibition above about 13%). Particulars: HEK293 Gal4-VP16 luciferase reporter, at 8.5 µM, active compounds read high.
In the case of `CN(c1ccc2nc3ccccc3c(=O)n2n1)C1CCCCC1`, the inhibition was 64.8% (active).

On to `C[C@@H]1C[C@@H]2O[C@H]2/C=C\C=C\C(=O)Cc2c(Cl)c(O)cc(O)c2C(=O)O1`, for which the inhibition was 64.3% (active).

As for `Cn1nccc1C(=O)NC1CCCc2c1cnn2-c1ccc(F)cc1F` (centres undefined), the inhibition was -3.41%.

For the molecule `COc1ccc(C(=O)Nc2ccccc2C(=O)N/N=C/c2ccc(O)c(OC)c2)cc1`, the inhibition is 7.03%.

A further test concerns the target COUP transcription factor 2 (Homo sapiens) (UniProt P24468). The experiment in a line: retest of COUP-TFII reporter suppressors – cell-based, luciferase reporter, HEK293, triplicate, confirmation (AID 687008;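 active = mean inhibition over three repeats above a set limit taken from the earlier primary screen, cut at about 38% in these data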;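 note: 100% = cells given the luciferase reporter alone without the COUP-TF2 vector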). Conditions: HEK293 NGFI-A luciferase reporter, luminescence; at 8.5 µM; active compounds read high.
Take `CN(c1ccc2nc3ccccc3c(=O)n2n1)C1CCCCC1`: the inhibition was 87.9% (active).

Consider `C[C@@H]1C[C@@H]2O[C@H]2/C=C\C=C\C(=O)Cc2c(Cl)c(O)cc(O)c2C(=O)O1`, for which the inhibition was 68% (active).

Consider `Cn1nccc1C(=O)NC1CCCc2c1cnn2-c1ccc(F)cc1F` (centres undefined), for which the inhibition was 62.2% (active).

Regarding `COc1ccc(C(=O)Nc2ccccc2C(=O)N/N=C/c2ccc(O)c(OC)c2)cc1`, the inhibition was 75.2% (active).
